From PubChem BioAssay (Tox21)
Inconclusive results are not listed. Entries that show only a call come without a potency. The source made the active and inactive calls. The call rests on the fitted dose curve; in most records, active means well fitted cell-killing curve with a large enough effect in the repeat runs; inconclusive means weak or mixed curves; inactive means no such curve, though single readings can be large or run the other way.

assay: qHTS assay for identifying genotoxic compounds that show differential cytotoxicity against isogenic chicken DT40 cell lines with known DNA damage response pathways - Rad54/Ku70 mutant cell line (AID 743015); details: DT40 Rad54/Ku70 mutant viability, CellTiter-Glo, 40 h; series mostly up to 66.8 µM; further: nearly all actives have a fitted effect of over 60% in size
Potency means the concentration at half of the fitted maximal effect.

| SMILES | Potency |
| --- | --- |
| NCCCN1CCN(CCCN)CC1 | inactive |
| CCOC(=O)[C@H](CCc1ccccc1)N[C@@H](C)C(=O)N1Cc2cc(OC)c(OC)cc2C[C@H]1C(=O)O | inactive |
| COc1ccc(S(=O)(=O)Nc2nnc(CC(C)C)s2)cc1 | inactive |
| C[C@]12C(=O)OC(=O)[C@H]1[C@H]1C=C[C@@H]2C1 | inactive |
| COC(C)CCO (stereo not drawn) | inactive |
| Cn1cnc2c(F)c(Nc3ccc(Br)cc3Cl)c(C(=O)NOCCO)cc21 | inactive |
| Cc1cc(S(=O)(=O)O)c(N)cc1Cl | inactive |
| OC[C@H]1O[C@@H](O[C@H]2[C@H](O)[C@@H](O)[C@H](O)O[C@@H]2CO)[C@H](O)[C@@H](O)[C@H]1O | inactive |
| C=CCc1cc(OC)c(O)c(C(=O)NCCO)c1 | inactive |
| COc1ccccc1OCC(O)COC(N)=O (stereo not drawn) | inactive |
| OCC(CBr)(CBr)CBr | inactive |
| CC1=C2[C@H](/C=C(\C)C(=O)O)CC[C@@H](C)[C@H]2CC1 | inactive |
| OCCN(CCO)c1ccccc1 | inactive |
| CC(C)C(=O)OC/C=C/c1ccccc1 | inactive |
| CCOC(=O)NCCC[Si](OCC)(OCC)OCC | inactive |
| O=C1C=CC(=O)O1 | inactive |
| CN1CCN(C2=Nc3cc(F)ccc3Cc3ccccc32)CC1 | 23.7 µM (active) |
| Oc1ccccc1F | inactive |
| Nc1cccc(S(=O)(=O)O)c1 | inactive |
| COC(=O)C(C)O (stereo not drawn) | inactive |
| CC(C)O | inactive |
| CCCCC1CCC(=O)O1 (stereo not drawn) | inactive |
| CC1(C)O[C@@H]2C[C@H]3[C@@H]4CCC5=CC(=O)CC[C@]5(C)[C@@]4(F)[C@@H](O)C[C@]3(C)[C@]2(C(=O)CCl)O1 | inactive |
